Among the test systems are RPMI-8226 leukemia; OVCAR-8 ovarian; OVCAR-5 ovarian; OVCAR-4 ovarian; SK-OV-3 ovarian; IGROV1 ovarian; OVCAR-3 ovarian; HS 578T breast; NCI/ADR-RES ovarian; T-47D breast.
Common to all, as to assay: NCI-60 one-dose screen, 48 h (100 = growth as untreated, 0 = no growth, -100 = all killed)
Holding throughout (settings): 10 µM unless noted

Each structure is given as a SMILES string. About 83,000 compounds went through this panel and 20% of them were active in at least one assay; those are over-represented in the sample as a whole.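 Interpretation: 100, growth as untreated; towards 0, rising growth inhibition; 0, no net growth; 0 to -100, cell death. Compounds scoring below 10 were considered active.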 A number with no mark means an inactive call. Activity calls are given as the source filed them.

Consider `O=S1(=O)N(Cc2ccccc2)[C@@H](Cc2ccccc2)C2O[C@H]2[C@H](Cc2ccccc2)N1Cc1ccccc1` (some centres undefined), for which the growth with RPMI-8226 leukemia is 27.9%; in the assay with OVCAR-8 ovarian, 52.4%; with OVCAR-5 ovarian, 93.5%; in the assay with OVCAR-4 ovarian it was 6.6% (active); with SK-OV-3 ovarian it was 47%; with IGROV1 ovarian it was 60.6%. Also, the growth with OVCAR-3 ovarian is 62.8%; in the assay with HS 578T breast it was 98.9%; in the assay on NCI/ADR-RES ovarian, 40%; in the assay with T-47D breast, 32.5%.

Consider `CCN1C(=O)N(CC)C2Nn3c(s/c(=C\c4ccccc4F)c3=O)=NC21` (centres undefined), for which the growth with RPMI-8226 leukemia is 54.1%; with OVCAR-8 ovarian, 44%; in the assay on OVCAR-5 ovarian, 76.5%; in the assay on OVCAR-4 ovarian, 84.9%; with SK-OV-3 ovarian, 44.8%; in the assay with IGROV1 ovarian it was 61.1%. In addition, the growth in the assay on OVCAR-3 ovarian is 28.5%; in the assay with HS 578T breast it was 56.9%; in the assay with NCI/ADR-RES ovarian, 7.68% (active); in the assay with T-47D breast, 72.8%.

Regarding `Nc1no[n+]([O-])c1-c1nnc2c(n1)-c1ccccc1C2=O`, the growth in the assay with RPMI-8226 leukemia is 18.1%; with OVCAR-8 ovarian, 65.7%; with OVCAR-5 ovarian it was 83.9%; in the assay on OVCAR-4 ovarian, -97.5% (active); in the assay on SK-OV-3 ovarian it was 111%; in the assay on IGROV1 ovarian it was 82.6%. The growth in the assay on OVCAR-3 ovarian was -20.2% (active); in the assay with HS 578T breast, 89%; with NCI/ADR-RES ovarian, 72.1%; with T-47D breast, 61%.

For the compound `COc1ccc(-c2nsc3c2NC(=O)CC3c2cccc(OC)c2)cc1` (centres undefined), the growth with RPMI-8226 leukemia was 12.1%; with OVCAR-8 ovarian, 45.9%; in the assay on OVCAR-5 ovarian, 52.9%; in the assay on OVCAR-4 ovarian it was 39.9%; with SK-OV-3 ovarian, 14.2%; in the assay on IGROV1 ovarian, 45.5%. For the same compound, the growth with OVCAR-3 ovarian is -18.6% (active); with HS 578T breast, 28.5%; in the assay on NCI/ADR-RES ovarian it was 32.4%; in the assay on T-47D breast it was 35.2%.

Consider `COc1cc(C2C(C#N)=C(N)OC3=C2C(=O)c2ccccc2C3=O)cc(OC)c1O` (centres undefined), for which the growth with RPMI-8226 leukemia is 17.1%; with OVCAR-8 ovarian, 33.7%; with OVCAR-5 ovarian, 65.5%; in the assay with OVCAR-4 ovarian, 81.9%; in the assay on SK-OV-3 ovarian, 48.2%; in the assay with IGROV1 ovarian it was 62.1%. Besides, the growth in the assay with OVCAR-3 ovarian was 1.44% (active); with HS 578T breast, 6.8% (active); with NCI/ADR-RES ovarian it was 66.5%; in the assay with T-47D breast, 88.4%.

With `O=C(c1ccccc1)N(C(=S)NCCc1ccc(Cl)cc1)c1ccc(Cl)cc1`, the growth is 62.5% in the assay with RPMI-8226 leukemia; 41.1% with OVCAR-8 ovarian; 81.3% with OVCAR-5 ovarian; 88.8% with OVCAR-4 ovarian; 104% with SK-OV-3 ovarian; 87.4% in the assay on IGROV1 ovarian. The growth with OVCAR-3 ovarian was 27.7%; with HS 578T breast it was 62.5%; in the assay on NCI/ADR-RES ovarian it was 101%; with T-47D breast, 45.5%.

As to `COc1ccc(C)c2sc(N(Cc3cccnc3)C(=O)c3ccc(C#N)cc3)nc12`, the growth in the assay on RPMI-8226 leukemia was 8.4% (active); in the assay with OVCAR-8 ovarian, -10.5% (active); with OVCAR-5 ovarian, 24.3%; with OVCAR-4 ovarian, 14.3%; with SK-OV-3 ovarian, 12.6%; with IGROV1 ovarian it was -14.3% (active). Also, the growth with OVCAR-3 ovarian was 15.1%; with HS 578T breast, -1.42% (active); in the assay on NCI/ADR-RES ovarian it was 9.32% (active); with T-47D breast it was -0.727% (active).

On to `CN(C)c1ccc(/C=C/c2ccnc3c(O)cccc23)cc1`, for which the growth with RPMI-8226 leukemia is 1.91% (active); with OVCAR-8 ovarian it was 8.43% (active); in the assay on OVCAR-5 ovarian, 35.5%; with OVCAR-4 ovarian, 31.9%; with SK-OV-3 ovarian, 24.7%; with IGROV1 ovarian it was 11.4%. Further, the growth in the assay with OVCAR-3 ovarian is 29.7%; with HS 578T breast, 43%; with NCI/ADR-RES ovarian, 19.5%; in the assay on T-47D breast, 16.9%.

Turning to `CCOC(=O)c1c2c(n3cccc(Cl)c13)C(=O)c1ncccc1C2=O`, the growth was 61.2% in the assay with RPMI-8226 leukemia; 12% in the assay on OVCAR-8 ovarian; 84.1% in the assay with OVCAR-5 ovarian; 23.5% with OVCAR-4 ovarian; 54.4% in the assay on SK-OV-3 ovarian; 61.9% in the assay on IGROV1 ovarian. For the same compound, the growth with OVCAR-3 ovarian is 5.39% (active); in the assay with HS 578T breast, 61.3%; with NCI/ADR-RES ovarian, 38.3%; with T-47D breast, 75.9%.

With `COc1ccc(Cn2c(Br)c3c(c2Br)-c2nc(NC(=O)c4ccc(OC)cc4)sc2CC3)cc1`, the growth in the assay on RPMI-8226 leukemia is 71.8%; in the assay on OVCAR-8 ovarian, 61.4%; in the assay with OVCAR-5 ovarian it was 79.4%; in the assay on OVCAR-4 ovarian, 49.7%; in the assay on SK-OV-3 ovarian, 72.9%; in the assay on IGROV1 ovarian, 38.2%. The growth with OVCAR-3 ovarian was 88.6%; in the assay on NCI/ADR-RES ovarian, 74.7%; with T-47D breast, 68.7%.

As to `CC(=O)c1ccc2oc(=O)n(Cc3ccc(C#N)cc3)c(=O)c2c1`, the growth in the assay on RPMI-8226 leukemia was 106%; in the assay with OVCAR-8 ovarian, 103%; with OVCAR-5 ovarian it was 103%; with OVCAR-4 ovarian, 96.3%; in the assay on SK-OV-3 ovarian it was 119%; in the assay on IGROV1 ovarian, 108%. The growth was 117% in the assay with OVCAR-3 ovarian, 103% in the assay on HS 578T breast, 110% with NCI/ADR-RES ovarian and 104% with T-47D breast.

Source of the values: PubChem BioAssay (NCI).
